Here are results for 14 molecules from PubChem BioAssay (EPA / NIEHS).

In assay [1] the target is Estrogen receptor beta (Homo sapiens) (UniProt Q92731). In words: OT_ER_ERbERb_1440: Odyssey Thera (OT) 24-hour HEK293T Protein-Complementation Assay for Estrogen Receptor-beta/-beta Homodimer (AID 2283380).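 Further: scored as signal increase over DMSO baseline for both agonists and antagonists.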 The gist of the method: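 HEK293T cells stably expressing ER beta LBD (aa 310-547) homodimer fragment-complementation reporter, dosed 24 h. Cells formaldehyde-fixed, Draq5-stained; gain in nuclear (agonist) or nuclear plus cytoplasmic (antagonist) fluorescence versus DMSO read by laser scanning cytometry.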

The target in assay [2] is Estrogen receptor (Homo sapiens) (UniProt P03372). In words: OT_ERa_GFPERaERE_0480: Odyssey Thera (OT) 8-hour HeLa Transcription Induction Assay for Estrogen Receptor (AID 2283381; active means hit-call score of the fitted dose curve at least 0.9, where 1 is the maximum; inactive means score below 0.9). The gist of the method: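 Fluorescence microscopy with high-content image analysis measures ERE-driven GFP induction in HeLa cells at 8 h post-dose. Increases fitted against DMSO baseline.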

Assay [3] shares this target. In words: OT_ERa_GFPERaERE_0120: Odyssey Thera (OT) 2-hour HeLa Transcription Induction Assay for Estrogen Receptor (AID 2283382). In short, it runs like this: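 Fluorescence-microscopy images of the GFP-ERα/ERE reporter, scored by high-content image algorithms, give the readout. HeLa exposure lasted 2 h, and only signal increase over DMSO was fitted.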
Assay [4] concerns the target Retinoic acid receptor RXR-alpha (Homo sapiens) (UniProt P19793). The experiment in a line: OT_NURR1_NURR1RXRa_0480: Odyssey Thera (OT) 8-hour HEK293T Protein Complementation Assay for Nurr1/retinoid X receptor (RXR) (AID 2283385). In short, it runs like this:
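Interaction of Nurr1 with RXRα read as reconstituted reporter fluorescence in a HEK293T fragment-complementation system, 8 h post-treatment; increase over DMSO baseline analysed.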

The target of assay [5] is Peroxisome proliferator-activated receptor gamma (Homo sapiens) (UniProt P37231). The experiment in a line: OT_PPARg_PPARgSRC1_0480: Odyssey Thera (OT) 8-hour Protein-Complementation Assay for Peroxisome Proliferator-activated Receptor Gamma / SRC-1 Co-activator (AID 2283387).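 Further: nuclear to cytoplasmic split Venus YFP fluorescence ratio reporting PPARg SRC-1 interaction.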 In short, it runs like this:
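Protein-fragment complementation of split Venus YFP reports PPARg/SRC-1 interaction in HEK293T (transfected 48 h before treatment), exposed 8 h. Readout: N/C fluorescence ratio at 488 nm from imaging, Draq5 for segmentation, positive fit relative to DMSO.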

For assay [6] the target is unchanged. The experiment in a line: OT_PPARg_PPARgSRC1_1440: Odyssey Thera (OT) 24-hour Protein-Complementation Assay for Peroxisome Proliferator-activated Receptor Gamma/ SRC-1 Co-activator (AID 2283388).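 Further: nuclear to cytoplasmic ratio of reconstituted Venus YFP fluorescence in fixed imaged cells.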 The gist of the method: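 Transient HEK293T, YFP fragments 1-158/159-239 (mutant IFP1/IFP2) fused to PPARg/SRC-1; 24 h dosing; fix 4% formaldehyde, Draq5; Opera imaging 488/635 nm; N/C ratio, gain vs DMSO.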

Assay [7] concerns the target Bile acid receptor (Homo sapiens) (UniProt Q96RI1). The experiment in a line: OT_FXR_FXRSRC1_0480: Odyssey Thera (OT) 8-hour HEK293T Protein-Complementation Assay for Farnesoid X receptor/SRC-1 Co-activator (AID 2283383). In short, it runs like this: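 Binding of FXR to coactivator SRC-1 was read as fluorescence from a reconstituted split reporter in HEK293T cells, 8 h after chemical addition. Only increases in signal versus DMSO were fit.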

Assay [8] concerns the target Retinoic acid receptor RXR-alpha (Homo sapiens) (UniProt P19793). In words: OT_NURR1_NURR1RXRa_1440: Odyssey Thera (OT) 24-hour HEK293T Protein Complementation Assay for Nurr1/retinoid X receptor (RXR) (AID 2283386). The gist of the method:
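Gain in fluorescence, fitted relative to DMSO, reflects Nurr1–RXRα association in HEK293T cells after 24 h dosing. Bait and prey are each linked to a reporter-protein fragment that reassembles on interaction.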

Assay [9] concerns the target Bile acid receptor (Homo sapiens) (UniProt Q96RI1). In words: OT_FXR_FXRSRC1_1440: Odyssey Thera (OT) 24-hour HEK293T Protein-Complementation Assay for Farnesoid X receptor/SRC-1 Co-activator (AID 2283384). The gist of the method: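 Protein-fragment complementation: FXR and SRC-1 fused to reporter fragments that reassemble on interaction, read by fluorescence intensity. Human HEK293T cells measured 24 h post-dose; positive-direction fit versus DMSO.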

Assay [10] in a line: CEETOX_H295R_OHPREG: CeeTox H295R High-throughput Steroidogenesis Assay for OH-Pregnenolone (OHPREG) (AID 2283434; active means hit-call score of the fitted dose curve at least 0.9, where 1 is the maximum; inactive means score below 0.9). The following applies: actives raise or lower the signal. The gist of the method:
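H295R, 10 uM forskolin pre-stim 48 h; test chemical 48 h, 0.1% DMSO final. MTBE extraction, reverse-phase C18 HPLC-ESI+ MS/MS of medium. Gain/loss vs DMSO; viability by MTT in same wells.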

Assay [11] is described as follows: CEETOX_H295R_11DCORT: CeeTox H295R High-throughput Steroidogenesis Assay for 11-Deoxycortisol (11DCORT) (AID 2283432; active means hit-call score of the fitted dose curve at least 0.9, where 1 is the maximum; inactive means score below 0.9). The note with it: actives raise or lower the signal. The gist of the method: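 Human adrenal H295R cells were prestimulated with 10 uM forskolin for 48 h, then exposed to test chemical (0.1% DMSO final) for 48 h. Medium 11-deoxycortisol was quantified by MTBE extraction and HPLC-MS/MS; bidirectional fitting relative to DMSO.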

Assay [12] in a line: CEETOX_H295R_CORTIC: CeeTox H295R High-throughput Steroidogenesis Assay for Corticosterone (CORTIC) (AID 2283437; active means hit-call score of the fitted dose curve at least 0.9, where 1 is the maximum; inactive means score below 0.9;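 further: corticosterone secreted into medium quantified by mass spectrometry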). The note with it: actives raise or lower the signal. In short, it runs like this: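 48 h forskolin (10 uM) prestim, then 48 h chemical exposure, final DMSO 0.1%. Readout: corticosterone in medium by LC-MS/MS after MTBE extraction. Gain/loss fit vs DMSO; MTT viability in same wells.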

Assay [13] is described as follows: CEETOX_H295R_CORTISOL: CeeTox H295R High-throughput Steroidogenesis Assay for Cortisol (AID 2283438; active means hit-call score of the fitted dose curve at least 0.9, where 1 is the maximum; inactive means score below 0.9;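 further: cortisol secreted into medium quantified by LC-MS/MS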). The following applies: actives raise or lower the signal. In short, it runs like this: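 Cortisol measured by HPLC-MS/MS after MTBE extraction of medium from H295R cells exposed 48 h to chemical (0.1% DMSO), following 48 h prestimulation with 10 uM forskolin. Viability assessed by MTT in the same wells.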

Assay [14] in a line: CEETOX_H295R_DOC: CeeTox H295R High-throughput Steroidogenesis Assay for DOC (AID 2283439; active means hit-call score of the fitted dose curve at least 0.9, where 1 is the maximum; inactive means score below 0.9). The following applies: actives raise or lower the signal. In short, it runs like this: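 11-Deoxycorticosterone quantified in medium by MTBE extraction and HPLC-MS/MS after 48 h chemical exposure (0.1% DMSO) of forskolin-primed (10 uM, 48 h) H295R cells. Same-well MTT viability; data fitted bidirectionally against DMSO.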

Assay [15] addresses Agonist Androgen Response Element (ARE), AR (gene 367) (UniProt P10275). In words: OT_AR_ARELUC_AG_1440: Odyssey Thera (OT) 24-hour CHO-K1 Luciferase Assay for Agonist Androgen Response Element (ARE) (AID 2283379). In short, it runs like this:
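Gain-of-signal reporter endpoint: cells (CHO-K1, hamster) are treated 24 h, luciferin/ATP reagent added, and luminescence compared with DMSO baseline.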

Values joined by “and” are separate entries in the source; they are usually repeats but may differ in a detail not shown here. Equal entries are not always repeated. Inconclusive results are not listed. The source holds several records for some structures; these can differ, active in one and inactive in another. Active and inactive are the calls of the source. How the source made its calls, unless noted: active means hit-call score of the fitted dose curve at least 0.9, where 1 is the maximum; inconclusive means response in the unintended direction; inactive means score below 0.9.

Chain of Retinoic acid receptor RXR-alpha (Homo sapiens) (P19793 whole entry, looked up, the tested form may be a part): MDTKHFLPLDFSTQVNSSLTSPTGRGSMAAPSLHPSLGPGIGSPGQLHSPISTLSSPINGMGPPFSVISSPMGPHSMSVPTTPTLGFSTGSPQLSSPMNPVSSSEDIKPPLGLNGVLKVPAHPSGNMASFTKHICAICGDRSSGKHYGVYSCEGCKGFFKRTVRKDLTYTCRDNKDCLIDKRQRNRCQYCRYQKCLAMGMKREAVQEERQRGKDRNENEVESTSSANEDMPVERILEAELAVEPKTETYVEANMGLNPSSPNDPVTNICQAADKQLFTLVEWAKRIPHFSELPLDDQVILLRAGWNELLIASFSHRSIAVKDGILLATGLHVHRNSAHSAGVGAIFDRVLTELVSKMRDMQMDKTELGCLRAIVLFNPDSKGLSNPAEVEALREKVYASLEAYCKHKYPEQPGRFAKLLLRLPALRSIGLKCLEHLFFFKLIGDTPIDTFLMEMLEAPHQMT
Chain of Estrogen receptor beta (Homo sapiens) (Q92731 whole entry, looked up, the tested form may be a part): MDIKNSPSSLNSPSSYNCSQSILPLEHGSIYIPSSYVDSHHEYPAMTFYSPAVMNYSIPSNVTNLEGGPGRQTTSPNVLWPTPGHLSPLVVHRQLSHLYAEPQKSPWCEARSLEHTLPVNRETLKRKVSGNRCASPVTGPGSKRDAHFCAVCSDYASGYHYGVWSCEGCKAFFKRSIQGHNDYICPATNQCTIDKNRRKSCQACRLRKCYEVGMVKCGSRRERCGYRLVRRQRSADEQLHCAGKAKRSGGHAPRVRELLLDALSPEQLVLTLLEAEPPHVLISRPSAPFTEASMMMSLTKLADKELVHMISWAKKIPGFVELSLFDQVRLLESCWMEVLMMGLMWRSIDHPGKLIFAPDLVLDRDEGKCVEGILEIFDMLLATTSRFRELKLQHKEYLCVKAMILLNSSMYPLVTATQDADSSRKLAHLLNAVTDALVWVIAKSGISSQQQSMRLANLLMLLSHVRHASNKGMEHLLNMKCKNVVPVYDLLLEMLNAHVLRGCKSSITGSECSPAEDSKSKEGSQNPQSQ
Chain of Bile acid receptor (Homo sapiens) (Q96RI1 whole entry, looked up, the tested form may be a part): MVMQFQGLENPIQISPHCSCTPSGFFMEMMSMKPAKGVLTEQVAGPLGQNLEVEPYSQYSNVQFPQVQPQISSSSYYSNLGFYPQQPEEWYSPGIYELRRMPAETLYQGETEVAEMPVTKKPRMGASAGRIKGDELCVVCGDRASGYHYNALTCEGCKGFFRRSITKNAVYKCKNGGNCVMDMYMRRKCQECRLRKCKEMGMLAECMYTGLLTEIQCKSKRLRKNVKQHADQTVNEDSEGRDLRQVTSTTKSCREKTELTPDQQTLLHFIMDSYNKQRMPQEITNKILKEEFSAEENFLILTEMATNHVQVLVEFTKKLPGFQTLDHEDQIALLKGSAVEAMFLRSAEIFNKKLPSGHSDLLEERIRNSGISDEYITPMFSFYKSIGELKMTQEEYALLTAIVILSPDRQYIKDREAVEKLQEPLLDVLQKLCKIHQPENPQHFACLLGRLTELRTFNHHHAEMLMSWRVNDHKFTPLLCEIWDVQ
Chain of Estrogen receptor (Homo sapiens) (P03372 whole entry, looked up): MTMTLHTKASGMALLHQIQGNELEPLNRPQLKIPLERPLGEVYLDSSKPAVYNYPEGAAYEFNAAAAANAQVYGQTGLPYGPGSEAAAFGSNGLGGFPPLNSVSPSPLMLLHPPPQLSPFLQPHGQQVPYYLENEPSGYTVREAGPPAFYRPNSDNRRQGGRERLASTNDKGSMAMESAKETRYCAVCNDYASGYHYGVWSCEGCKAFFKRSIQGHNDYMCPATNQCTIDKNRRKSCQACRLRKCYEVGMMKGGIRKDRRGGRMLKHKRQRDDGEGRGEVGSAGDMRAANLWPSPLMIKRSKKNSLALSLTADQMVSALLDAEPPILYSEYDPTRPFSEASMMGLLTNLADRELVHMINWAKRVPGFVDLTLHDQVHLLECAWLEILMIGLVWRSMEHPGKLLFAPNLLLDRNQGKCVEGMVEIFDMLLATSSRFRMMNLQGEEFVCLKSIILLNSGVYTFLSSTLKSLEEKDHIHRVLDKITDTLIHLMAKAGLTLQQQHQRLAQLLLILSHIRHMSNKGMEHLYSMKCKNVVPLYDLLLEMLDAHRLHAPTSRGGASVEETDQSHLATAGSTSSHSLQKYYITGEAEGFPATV
Chain of Peroxisome proliferator-activated receptor gamma (Homo sapiens) (P37231 whole entry, looked up, the tested form may be a part): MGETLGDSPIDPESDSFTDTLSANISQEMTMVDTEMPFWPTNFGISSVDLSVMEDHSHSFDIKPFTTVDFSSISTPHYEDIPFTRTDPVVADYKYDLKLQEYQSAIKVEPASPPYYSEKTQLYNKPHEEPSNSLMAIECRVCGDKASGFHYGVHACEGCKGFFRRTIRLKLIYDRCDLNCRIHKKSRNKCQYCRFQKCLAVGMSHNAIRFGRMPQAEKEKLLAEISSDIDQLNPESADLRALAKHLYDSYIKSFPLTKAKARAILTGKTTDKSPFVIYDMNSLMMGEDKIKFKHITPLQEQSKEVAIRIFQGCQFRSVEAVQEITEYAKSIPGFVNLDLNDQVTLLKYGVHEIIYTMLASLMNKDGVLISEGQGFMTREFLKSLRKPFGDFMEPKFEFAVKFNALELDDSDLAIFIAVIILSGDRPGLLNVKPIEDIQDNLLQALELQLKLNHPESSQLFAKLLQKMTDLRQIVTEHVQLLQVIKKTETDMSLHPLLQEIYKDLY
Chain of Agonist Androgen Response Element (ARE), AR (gene 367) (P10275 whole entry, looked up): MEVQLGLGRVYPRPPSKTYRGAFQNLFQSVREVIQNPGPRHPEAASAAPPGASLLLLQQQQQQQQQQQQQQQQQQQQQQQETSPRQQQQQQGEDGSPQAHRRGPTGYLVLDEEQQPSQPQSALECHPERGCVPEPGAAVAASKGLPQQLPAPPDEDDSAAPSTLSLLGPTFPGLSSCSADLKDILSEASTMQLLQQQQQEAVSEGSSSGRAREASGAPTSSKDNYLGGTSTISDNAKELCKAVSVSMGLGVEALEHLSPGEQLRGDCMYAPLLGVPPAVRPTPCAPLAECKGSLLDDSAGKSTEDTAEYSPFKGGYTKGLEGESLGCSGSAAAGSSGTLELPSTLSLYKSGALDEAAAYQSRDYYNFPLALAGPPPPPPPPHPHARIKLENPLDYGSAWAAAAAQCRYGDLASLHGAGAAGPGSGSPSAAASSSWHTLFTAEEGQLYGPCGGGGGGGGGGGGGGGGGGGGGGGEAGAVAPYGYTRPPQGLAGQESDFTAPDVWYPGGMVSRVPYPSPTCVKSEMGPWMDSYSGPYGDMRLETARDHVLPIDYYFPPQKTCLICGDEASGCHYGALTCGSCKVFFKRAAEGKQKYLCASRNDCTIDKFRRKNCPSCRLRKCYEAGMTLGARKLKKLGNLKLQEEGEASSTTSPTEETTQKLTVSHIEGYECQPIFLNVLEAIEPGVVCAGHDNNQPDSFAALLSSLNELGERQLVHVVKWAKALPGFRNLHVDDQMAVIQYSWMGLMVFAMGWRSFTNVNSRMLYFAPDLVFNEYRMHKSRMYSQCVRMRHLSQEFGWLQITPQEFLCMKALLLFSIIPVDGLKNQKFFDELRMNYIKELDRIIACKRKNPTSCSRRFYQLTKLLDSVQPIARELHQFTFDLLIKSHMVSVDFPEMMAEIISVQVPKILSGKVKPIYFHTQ

As to `CC(C)(O)c1ccc(CNC(=O)c2cccnc2Oc2ccc3nonc3c2)cc1`, the result in assay [1], in assay [2], in [3], in [4], in assay [5] and in [6] was inactive.
In general, AC50 refers to the concentration at which the activity in the assay is half-maximal. Take `O=c1[nH]sc2ccccc12`: the molecule was called inactive in assay [1], in [3], in assay [5] and in assay [6]. Besides, the AC50 in [2] is 91.7 µM (active).
With `Cc1cccc2ccccc12`, the molecule was classed as inactive in [2], in assay [3], in [7], in assay [4], in assay [8] and in assay [5]. Moreover, the call in assay [6] was inactive.
With `O=C(O)c1ccccc1-n1cc(C(=O)O)c(=O)c2cc(Nc3c(F)cc(F)cc3Cl)c(Cl)cc21`, the molecule was called inactive in assay [1], in [2], in [3], in [7], in assay [9] and in assay [4]. Further, the call in assay [8], in assay [5] and in [6] was inactive.
Regarding `CO[C@H]1/C=C/O[C@@]2(C)Oc3c(C)c(O)c4c(O)c(c(/C=N/N5CCN(C)CC5)c(O)c4c3C2=O)NC(=O)/C(C)=C\C=C\[C@H](C)[C@H](O)[C@@H](C)[C@@H](O)[C@@H](C)[C@H](OC(C)=O)[C@@H]1C`, the molecule was called inactive in [1], in assay [4], in assay [8], in [5], in [6] and in assay [10].
Take `c1ccc2ccccc2c1`: the outcome in assay [2], in [3], in [9], in assay [8], in assay [5] and in assay [6] was inactive.
On to `O=C1CCC(C2CCCCC2)CC1`, for which the molecule was classed as inactive in assay [1], in assay [7], in assay [9], in assay [4], in [8] and in assay [5]. For the same molecule, the call in assay [6], in assay [11], in assay [12], in assay [13] and in assay [14] was inactive. In addition, the AC50 in assay [7] was 33.1 µM (active) and 50 µM (active); in assay [9], 38.4 µM (active); in assay [10], 80.4 µM (active).
On to `CN1C(=O)CC[C@H]1c1cccnc1`, for which the outcome in assay [1], in assay [8], in assay [5] and in [6] was inactive.
Take `CC1(C)NC(=O)N(c2ccc([N+](=O)[O-])c(C(F)(F)F)c2)C1=O`: the molecule was called inactive in assay [1], in [7], in assay [9], in assay [4], in assay [8] and in assay [5]. For the same molecule, the molecule was called inactive in assay [6].
Regarding `CCCCCCCCCC(=O)O`, the call in assay [15], in [4], in [8] and in assay [6] was inactive.
Turning to `CC[C@@H]1C[C@H](N(Cc2cc(C(F)(F)F)cc(C(F)(F)F)c2)C(C)=O)c2cc(C(F)(F)F)ccc2N1C(=O)OC(C)C`, the result in assay [1], in assay [2], in assay [3], in [4], in assay [8] and in assay [5] was inactive. For the same molecule, in [6], the result was inactive.
Consider `O=C(O)Cc1cc(I)c(Oc2ccc(O)c(I)c2)c(I)c1`, for which the molecule was called inactive in assay [1], in [7], in [5] and in assay [6]. Further, the AC50 in assay [9] was 28.6 µM (active) and 29 µM (active) and 23.8 µM (active).
Turning to `O=CCCCC=O`, the molecule was called inactive in assay [2], in assay [3], in assay [9], in [8], in assay [5] and in assay [6]. Also, the AC50 is 40.2 µM (active) in [7] and 50 µM (active) in [4].
On to `CC(O)CC(C)(C)O` (stereo unspecified), for which the outcome in assay [4], in assay [5] and in assay [6] was inactive.
